Reference: ChEMBL document CHEMBL1201862, “PubChem BioAssay data set” (2004)
In all, about 400,000 compounds went through this assay and about 2,100 (0.53%) were called active. Another 14% or so got no clear call; they are omitted. The sample holds actives, similar compounds and a random draw of the others, so the mix is not that of the screen. No rule for the calls is given here.

molecular target: Ataxin-2 (Homo sapiens) (UniProt Q99700); assay: qHTS for Inhibitors of ATXN expression.; type: functional
Sequence (Q99700 whole entry): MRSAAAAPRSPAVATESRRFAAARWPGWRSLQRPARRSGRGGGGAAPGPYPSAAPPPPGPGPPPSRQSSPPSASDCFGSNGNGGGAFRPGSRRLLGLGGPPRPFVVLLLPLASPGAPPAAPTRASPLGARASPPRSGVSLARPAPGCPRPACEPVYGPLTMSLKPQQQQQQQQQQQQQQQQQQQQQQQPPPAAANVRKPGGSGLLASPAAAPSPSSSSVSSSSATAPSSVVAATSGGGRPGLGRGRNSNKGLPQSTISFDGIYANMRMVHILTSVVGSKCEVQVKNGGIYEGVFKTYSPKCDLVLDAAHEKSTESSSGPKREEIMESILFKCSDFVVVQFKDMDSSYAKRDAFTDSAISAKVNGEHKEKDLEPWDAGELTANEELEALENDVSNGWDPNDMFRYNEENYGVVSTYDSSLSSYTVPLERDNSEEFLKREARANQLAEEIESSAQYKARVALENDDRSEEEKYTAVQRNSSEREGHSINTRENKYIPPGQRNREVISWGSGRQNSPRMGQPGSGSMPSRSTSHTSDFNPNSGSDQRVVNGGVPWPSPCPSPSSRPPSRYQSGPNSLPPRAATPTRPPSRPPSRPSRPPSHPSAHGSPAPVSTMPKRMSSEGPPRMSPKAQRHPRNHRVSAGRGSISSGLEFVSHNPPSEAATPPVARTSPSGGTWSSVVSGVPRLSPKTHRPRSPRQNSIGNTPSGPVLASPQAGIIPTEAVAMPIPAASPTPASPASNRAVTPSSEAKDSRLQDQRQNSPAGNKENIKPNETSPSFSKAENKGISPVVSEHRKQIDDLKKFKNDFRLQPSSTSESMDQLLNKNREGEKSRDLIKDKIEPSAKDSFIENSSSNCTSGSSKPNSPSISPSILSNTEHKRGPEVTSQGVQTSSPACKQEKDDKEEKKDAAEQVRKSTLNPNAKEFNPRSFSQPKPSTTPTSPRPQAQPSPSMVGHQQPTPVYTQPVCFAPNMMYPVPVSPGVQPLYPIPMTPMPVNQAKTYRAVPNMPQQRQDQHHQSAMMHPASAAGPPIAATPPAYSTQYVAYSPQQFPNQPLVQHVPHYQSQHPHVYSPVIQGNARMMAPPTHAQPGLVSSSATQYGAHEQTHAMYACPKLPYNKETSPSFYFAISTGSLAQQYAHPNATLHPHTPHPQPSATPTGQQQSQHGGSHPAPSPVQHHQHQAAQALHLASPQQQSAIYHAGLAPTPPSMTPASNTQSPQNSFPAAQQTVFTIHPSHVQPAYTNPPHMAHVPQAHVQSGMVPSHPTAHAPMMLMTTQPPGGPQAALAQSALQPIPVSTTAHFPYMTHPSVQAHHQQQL

Compound	Potency
O=C(N/C(=C/c1cccc(Br)c1)C(=O)N1CCOCC1)c1ccco1	inactive
COc1cc([N+](=O)[O-])cc(/C=C2/SC(=S)N(Cc3ccccc3)C2=O)c1O	20 µM (active)
Cc1cc(O)cc2c(=O)c3ccccc3sc12	inactive
N=c1c(C(=O)NCC2CCCO2)cc2c(=O)n3ccccc3nc2n1CCCO (stereo unspecified)	inactive
Cc1cc2nc(-c3ccco3)c(Cc3ccccc3C(F)(F)F)n2c(C)c1Br	39.8 µM (active)
O=c1cc(CN2CCOCC2)c2cc(Cl)c(O)cc2o1	inactive
Cc1ccc(-c2nc(N/N=C/c3cccc([N+](=O)[O-])c3)c3ccccc3n2)cc1	39.8 µM (active)
CCOC(=O)N1CCN(C(=O)CSc2nc(O)c3cnn(-c4ccc(C)cc4)c3n2)CC1	inactive
Cc1cc(NCCO)c2cc(O)ccc2n1	inactive
COC(=O)c1c(C)[nH]c(C(=O)NCCc2ccc(S(N)(=O)=O)cc2)c1C	inactive
Cn1cnc([N+](=O)[O-])c1S(=O)(=O)Oc1ccccc1	28.2 µM (active)
CCCCOc1ccc(C(=O)NCCc2ccccc2)cc1	inactive
Cc1cccc(OCc2nnc(SCC(=O)O)n2-c2ccccc2)c1	39.8 µM (active)
CCN(CC)C(=O)c1cccc(-c2csc(C(O)c3ccccc3)n2)c1 (stereo unspecified)	35.5 µM (active)
O=C(O)c1ccccc1-c1ccc(C=c2sc3nc4cc(Br)cnc4n3c2=O)o1	inactive
COc1cc2ccc(=O)oc2c(O)c1OCC=C(C)C	inactive
N=c1c2c(-c3ccccc3)c(-c3ccccc3)n(Cc3ccccc3)c2ncn1CCCn1ccnc1	35.5 µM (active)
CN(C)c1ccc(NC2=C(Cl)C(=O)c3ccccc3C2=O)cc1	25.1 µM (active)
N#CC(C(=O)NCc1ccccc1)c1nc2ccccc2nc1N1CCCC1 (stereo unspecified)	inactive
Cc1ccc(-c2nc(Nc3ccc(N4CCOCC4)cc3)c3ccccc3n2)cc1	inactive
COc1ccc(OC)c(C=Cc2ccc([N+](=O)[O-])cc2)c1	inactive
Cc1cc(=O)oc2cc(NS(=O)(=O)c3ccccc3)ccc12	inactive

Compound	Potency
COc1cccc(CNC(=O)CCS(=O)(=O)c2ccccc2Cl)c1	inactive
COc1ccc(C(CCN2CCCC(C)C2)c2c(OC)cc(OC)c3c(-c4ccccc4)cc(=O)oc23)cc1 (stereo unspecified)	31.6 µM (active)
CC(C)N1CCc2c(sc(NC(=O)Cc3ccccc3)c2C#N)C1	inactive
CCCn1c(=N)c(C(=O)NCc2ccco2)cc2c(=O)n3cc(C)ccc3nc21	inactive
CC(C)N(Cc1ccccc1)C(=O)COC(=O)c1cnc(Cl)c(Cl)c1	39.8 µM (active)
CC1CCCCC12NC(=O)N(CC(=O)N(C)Cc1nc(O)c3ccccc3n1)C2=O (stereo unspecified)	inactive
COc1ccc2nc(Nc3ccccc3)sc2c1	inactive
O=C(O)c1ccc(/C=C/c2nc(O)c3c4c(sc3n2)CCC4)cc1	inactive
CCN(CC)C(=O)CSc1nc2ccccc2c(=O)n1CCC(=O)N1CCN(c2ccccc2)CC1	inactive
CCCCCCCCOC(=O)c1cc([N+](=O)[O-])c(Sc2[nH]cnc3ncnc2-3)c([N+](=O)[O-])c1	22.4 µM (active)
CN1C(=O)/C(=C\c2ccc(N(C)C)cc2)OC1=S	inactive
CC[C@@]1(c2ccccc2OC)ON(c2ccccc2C(F)(F)F)C1=O	22.4 µM (active)
O=C(O)CCCCCNS(=O)(=O)c1ccc2c3c(cccc13)C(=O)N2	inactive
COc1ccc2cc(-c3nc(Cl)c4c5c(sc4n3)CCCC5)c(=O)oc2c1	inactive
CC1(C)C=Cc2c(c3c(c4c(=O)c(-c5ccc(O)cc5)coc24)OC(C)(C)CC3)O1	35.5 µM (active)
CC(=O)Oc1ccc2cc(-c3nc4ccccc4n3C)c(=O)oc2c1	inactive
O=C(CN1C(=O)c2ccccc2C1=O)NCc1ccc(N2CCOCC2)cc1	inactive
O=S(=O)(Nc1ccccc1N1CCOCC1)c1ccccc1C(F)(F)F	inactive
COc1ccccc1/C=N/OC(=O)c1ccc(C)cc1	inactive
C#CCNC(=O)C(C)c1ncc(C(F)(F)F)cc1Cl (stereo unspecified)	inactive
Cc1ccnc2nc(C(=O)Nc3nnc(-c4ccccc4)o3)nn12	inactive
Cc1cccc(C)c1Nc1c(-c2ccc(N3CCOCC3)cc2)nc2cnccn12	inactive

Compound	Potency
Cc1cc(/C=C(\C#N)C(=O)Nc2ccccc2F)c(C)[nH]1	inactive
Cc1cc(Cl)n2c(nc3ccccc32)c1C#N	inactive
C=C(C)CNC(=O)c1ccc2nc(Cc3ccc(OC)cc3)oc2c1	inactive
COc1ccc(S(=O)(=O)N2CCN(Cc3cc(OC)c(OC)cc3OC)CC2)cc1	inactive
CC(/C=N\NC(=O)Cn1cncn1)=C/c1ccc(C(C)C)cc1	inactive
O=C(CCn1cnc2onc(-c3ccc(F)cc3)c2c1=O)Nc1cccc(C(F)(F)F)c1	20 µM (active)
Cc1ccc(S(=O)(=O)NNc2c3ccccc3nc3ccc(Cl)cc23)cc1	inactive
COCc1ccc(C(=O)Nc2ccccc2C(=O)NCc2cccnc2)cc1	inactive
CCN(C(=O)COC(=O)c1cccc(S(=O)(=O)N(C)C)c1)c1c(N)n(Cc2ccccc2)c(=O)[nH]c1=O	inactive
Cc1cc(C(=O)Nc2ccc(S(=O)(=O)N3CCOCC3)cc2)c(C)o1	inactive
OCc1ccccc1-c1ccc2nccn2c1	inactive
Nc1nc(O)nc(O)c1N=Cc1ccccc1	inactive
Cc1nc2ccc(C(=O)Nc3cccc(OCC(=O)N(C)C)c3)cn2c1N(C)CC1CCCCC1	35.5 µM (active)
CC(C)OCCCNC(=O)NC(=O)c1ccc(Cl)cc1	inactive
CCNc1nc(NCC)nc(N/N=C(\C)c2ccc(OC)cc2)n1	inactive
Cc1c(CC(=O)NCc2ccccc2)c(=O)oc2c(C)c(O)ccc12	inactive
CN(Cc1ccccc1)S(=O)(=O)c1ccc(N2CCOCC2)nc1	inactive
O=[N+]([O-])c1cc(C(F)(F)F)cc([N+](=O)[O-])c1NCCN=C(S)Nc1ccc(Cl)c(Cl)c1	39.8 µM (active)
c1csc(CNc2nc(Oc3ccncc3)c3sccc3n2)c1	inactive
O=C(c1ccccc1)C(CCC(CN1CCOCC1)C(=O)c1ccccc1)CN1CCOCC1 (stereo unspecified)	14.1 µM (active)
Cc1cc(C2(c3ccc(O)c(C)c3)C(=O)N(C)c3ccc(Br)cc32)ccc1O	44.7 µM (active)
O=C(N/N=C/c1c[nH]c2ccccc12)c1cc(-c2ccc(-c3ccccc3)cc2)[nH]n1	39.8 µM (active)

Compound	Potency
Cc1cscc(C)c1=S	inactive
COc1cc(OC)cc(OC(=O)c2cccc(S(=O)(=O)N3CCN(C)CC3)c2)c1	inactive
Cc1ccc(O)c(-c2cc(-c3ccccc3[N+](=O)[O-])[nH]n2)c1	8.91 µM (active)
CC[C@@]1(O)C(=O)OCc2c1cc1n(c2=O)Cc2cc3c(CN(C)C)c(O)ccc3nc2-1	inactive
CC1CN(C(=O)COC(=O)c2ccc(NC(=O)CC#N)cc2)CC(C)O1 (stereo unspecified)	inactive
CC(C)CCNC(=O)c1cc2c(=O)n3ccccc3nc2s1	inactive
CC(=O)Nc1ccc(OC(F)(F)Cl)cc1	inactive
OC(COC(c1ccc(Cl)cc1)c1ccc(Cl)cc1)CN1CCc2ccccc2C1 (stereo unspecified)	25.1 µM (active)
COc1cccc(N=Nc2ccc3cccnc3c2O)c1	11.2 µM (active)
O=C(CN(C(=O)CNC(=O)c1cccs1)c1ccccc1)NC1CCCCC1	inactive
COc1ccc(N2C(=O)CC(Sc3nc[nH]n3)C2=O)c(OC)c1 (stereo unspecified)	28.2 µM (active)
CC(=O)CCC(=O)OCC(=O)c1ccc(C(F)(F)F)cc1	inactive
Cc1cccc(CS(=O)(=O)c2ncc(Cl)c(C(=O)NCc3ccccc3)n2)c1	31.6 µM (active)
Cn1c(=O)oc2cc(S(=O)(=O)N3CCCC3)ccc21	inactive
CCc1cccc(CC)c1N1C(=O)C2=C(SCCCS2)C1=O	inactive
O=C(CO)N/N=C/c1c2ccccc2cc2ccccc12	inactive
COc1cccc2c1C(=O)c1c(O)c3c(c(O)c1C2=O)C[C@](O)(C(=O)CO)C[C@H]3O[C@@H]1C[C@H](N)[C@H](O)[C@H](C)O1	0.794 µM (active)
CC(C)(C)NC(=O)C(c1ccc(-c2ccccc2)cc1)N(C[C@H]1CC[C@@H]([C@@H]2CC[C@H](CO)O2)O1)C(=O)c1cccc(Cl)c1 (stereo partly specified)	31.6 µM (active)
S=C1SCN(Cc2cccnc2)CN1Cc1cccnc1	13.4 µM (active)
CS(=O)(=O)c1nc(-c2ccc(Br)cc2)cc(-c2ccccc2)c1C#N	28.2 µM (active)
CCOC(=O)CC1c2nc3ccccc3cc2CN1C(=O)OCC (stereo unspecified)	inactive
CNC(=O)/C(C#N)=C/c1c(N2CCN(c3cccc(Cl)c3)CC2)nc2c(C)cccn2c1=O	inactive

Compound	Potency
C(=Cc1c[nH]c2ccccc12)c1ccc2ccccc2n1	inactive
CCOC(=O)C1=NN(C(=O)c2ccccc2)C(O)(c2ccc(C)cc2)C1 (stereo unspecified)	inactive
O=C1c2cccc3c(N4CCCCC4)ccc(c23)C(=O)N1c1ccccc1O	inactive
Cc1nn(C(=O)CCCC(=O)NCc2ccccc2)c2ccccc12	inactive
CCN(CC)c1ccc(/C=N/NC(=O)c2cccc(S(=O)(=O)Nc3ccccc3OC)c2)c(O)c1	inactive
Cc1ccc2nc3c(cc(C(=O)NC4CCCCC4)c(=N)n3C3CCCCC3)c(=O)n2c1	inactive
COc1cccc(C2C=C(c3ccc(OC)cc3OC)Nc3nnnn32)c1 (stereo unspecified)	inactive
CCN(CC)C(=O)CSc1nc(-c2ccccc2)ccc1C#N	inactive
CNC(=O)NC(=O)C(C)OC(=O)c1c2c(nc3ccccc13)/C(=C/c1cccs1)CC2 (stereo unspecified)	inactive
CNS(=O)(=O)c1ccc2c3c(cccc13)C(=O)N2	inactive
C=CC[C@@H](CC(=O)N(CCO)Cc1ccccc1)C(=O)N[C@@H](COC(=O)[C@H](CC=C)CC(=O)OC(C)(C)C)Cc1c[nH]c2ccccc12	22.4 µM (active)
COc1ccc(OC)c(Nc2cc(C(=O)NCc3ccccc3)c3ccccc3n2)c1	inactive
COc1ccc2c(Sc3ccc(Cl)cc3)c(C(=O)NCCCN3CCCCC3)[nH]c2c1	39.8 µM (active)
COc1cc(C2CC(c3cccs3)=NN2C(=O)CCl)ccc1OC(F)F (stereo unspecified)	39.8 µM (active)
O=c1oc2cc(O)ccc2cc1-c1ccccc1	inactive
O=S(=O)([N-]c1nc2ccccc2nc1-[n+]1ccn(Cc2ccccc2)c1)c1ccccc1	inactive
CN(C)/C=C1\C=C2C(=O)c3ccccc3N2C1=O	inactive
Cc1cccc(C)c1NC(=O)COC(=O)c1c2c(nc3ccccc13)/C(=C\c1ccc3c(c1)OCO3)CCC2	inactive
